# In the supplement of paper PMC6555819:
# How the values were obtained:
# Assay in all cases: PBM binding z-score (relative to random genomic background probes); higher = stronger binding; sequences stand for … in GC…GCGATTGACAGCGTAGAATGAAGG
# [1] = test system: FXR:RXRa (NR concentration 270 nM, RXRa partner concentration 90 nM)
# Procedure, shortened: (§1)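 Ligand-free nuclear receptor dimers were bound for 1 h to custom Agilent 4×180K protein-binding microarrays. Detection used antibodies against each partner (one per run). Binding z-scores rest on regression-normalized fluorescence, with random background probes as the reference.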
# [2] = test system: LXRa:RXRa (NR concentration 270 nM, RXRa partner concentration 90 nM)
# Procedure, shortened: as §1
# [3] = test system: LXRa homodimer (NR concentration 270 nM)
# Procedure, shortened: as §1
# [4] = test system: LXRb:RXRa (NR concentration 270 nM, RXRa partner concentration 90 nM)
# Procedure, shortened: as §1
# [5] = test system: LXRb homodimer (NR concentration 270 nM)
# Procedure, shortened: as §1
# [6] = test system: PPARa:RXRa (NR concentration 270 nM, RXRa partner concentration 90 nM)
# Procedure, shortened: as §1
# [7] = test system: PPARg:RXRa (NR concentration 180 nM, RXRa partner concentration 90 nM)
# Procedure, shortened: as §1
# [8] = test system: PPARg:RXRa 270nM:90nM, anti-RXR (NR concentration 270 nM, RXRa partner concentration 90 nM)
# Procedure, shortened: as §1
# [9] = test system: PPARg:RXRa 30nM:10nM, anti-RXR (NR concentration 30 nM, RXRa partner concentration 10 nM)
# Procedure, shortened: as §1
# [10] = test system: PPARg:RXRa 90nM:30nM, anti-RXR (NR concentration 90 nM, RXRa partner concentration 30 nM)
# Procedure, shortened: as §1
# [11] = test system: PPARg:RXRa DBDmut IVT, anti-RXR (DBD mutation: RXRa K156A/R161A, NR concentration 270 nM, RXRa partner concentration 90 nM)
# Procedure, shortened: as §1
# [12] = test system: PPARg:RXRa IVT, anti-PPARg (NR concentration 270 nM, RXRa partner concentration 90 nM)
# Procedure, shortened: as §1
# [13] = test system: PPARg DBDmut:RXRa IVT, anti-PPARg (DBD mutation: PPARg1 K132A/R137A, NR concentration 270 nM, RXRa partner concentration 90 nM)
# Procedure, shortened: as §1
# [14] = test system: PPARg DBDmut IVT, anti-PPARg (DBD mutation: PPARg1 K132A/R137A, NR concentration 270 nM)
# Procedure, shortened: as §1
# [15] = test system: PPARg homodimer (NR concentration 180 nM)
# Procedure, shortened: as §1
# [16] = test system: PXR:RXRa (NR concentration 270 nM, RXRa partner concentration 90 nM)
# Procedure, shortened: as §1
# [17] = test system: PXR homodimer (NR concentration 270 nM)
# Procedure, shortened: as §1
# [18] = test system: RARa:RXR (NR concentration 270 nM, RXRa partner concentration 90 nM)
# Procedure, shortened: as §1
# [19] = test system: RARa homodimer (NR concentration 270 nM)
# Procedure, shortened: as §1
# [20] = test system: RARb:RXRa (NR concentration 270 nM, RXRa partner concentration 90 nM)
# Procedure, shortened: as §1
Sequence,PBM binding z-score [1],PBM binding z-score [2],PBM binding z-score [3],PBM binding z-score [4],PBM binding z-score [5],PBM binding z-score [6],PBM binding z-score [7],PBM binding z-score [8],PBM binding z-score [9],PBM binding z-score [10],PBM binding z-score [11],PBM binding z-score [12],PBM binding z-score [13],PBM binding z-score [14],PBM binding z-score [15],PBM binding z-score [16],PBM binding z-score [17],PBM binding z-score [18],PBM binding z-score [19],PBM binding z-score [20]
TCTGCTGGGTCAACGATGGTCAGCTAATCTGCTA,2.59,1.95,-0.835,1.16,-0.168,3.19,1.92,2.57,1.69,2.14,3.36,3.7,1.06,0.239,0.518,1.46,-1.34,2.07,-1.24,3.6
ATCGAACGGTCGACGAGGTGAGTATACACCGTTT,-0.18,-0.425,-0.327,-0.336,-0.463,-0.0739,0.937,-0.158,-0.0439,-0.375,-0.724,0.667,0.31,0.651,-0.218,-0.192,-0.411,-0.0707,-0.605,0.92
AATACAGGGTCCTCGTAGGCCAGAGTACGCACAG,-0.0498,-0.32,-0.268,-0.362,-0.321,0.0293,0.721,-0.0515,-0.317,-0.0938,-0.234,0.716,-0.242,0.0325,-0.0615,-0.282,-0.0675,-0.118,-0.348,0.268
CCTCGGAGGACAACCGGAGGTCAGAGCTGCCAGA,1.26,2.64,2.71,1.52,-0.532,1.78,0.316,0.642,-0.954,0.0511,-0.468,0.238,-0.802,-1.28,1.17,2.33,0.578,2.46,0.0885,2.98
ATCGAATGGTCGAGGTGAGTATAGAGAAAGGGAA,0.114,-0.0823,-0.329,-0.326,-0.256,0.069,0.444,-0.0117,0.061,0.091,-0.483,0.658,1.03,0.73,0.372,-0.283,0.0857,0.0342,0.112,0.541
TCTGCTTGGTCAACGATGGTCAGCTAATCTGCTA,-0.224,-0.219,-0.946,-0.549,-0.202,0.184,-0.488,0.665,1.65,0.96,0.689,0.425,0.225,-0.53,-0.633,-0.0602,-0.841,0.401,-1.62,1.17
CCTAGCAGGCGAGGGTCACTCAAGCATTTCGCTT,1.72,1.44,-0.428,1.56,-1.08,2.63,0.461,1.58,-0.298,1.34,0.277,0.13,-1.61,-1.34,0.73,1.63,-0.241,2.62,-0.425,2.29
GCTGCTAGGTCAACTGATGGTGAGCTAAAGCTCG,4.47,2.63,-0.169,1.71,-0.179,3.57,2.57,3.02,0.564,2.06,5.09,4.15,-0.747,-0.586,1.16,1.22,-0.899,2.11,-0.283,4.28
ACTAATTGGTCAGCTGAGGTCACACACAATTCGG,3.46,3.25,2.59,3.68,1.15,4.06,2.17,2.77,1.23,1.88,1.58,2.86,1.1,1.2,2.75,5.67,1.67,4.72,1.56,3.91
ACTCGGAGGACAAACGTCAGAGCTACGCCAGTGA,-0.117,-0.418,-0.482,-0.769,-0.602,-0.386,0.904,0.765,-0.389,0.589,-0.0796,-0.507,-0.617,-0.00127,-0.209,-0.77,-0.0928,-0.299,-0.122,0.951
CGAACTAGGTCATCGAGGACAGTGAATACATTGA,4.22,2.59,0.3,1.9,-0.0709,4.86,7.79,6.42,4.26,6.2,8.15,8.47,2.12,2.09,1.73,2.62,2.57,2.26,0.951,4
CAGCCTAGTTCAGGGCCAGTATAGGAGGAACGTT,0.0528,-0.124,-0.0841,-0.218,-0.532,-0.241,-0.041,-0.6,-0.567,-0.509,-0.416,-0.592,-0.87,-0.941,-0.37,-0.0793,0.431,-0.13,-0.131,1.05
GCTGCTAGGTTAACTGATGGTCAGCTAAAGCTCG,-0.137,1.44,-0.782,0.138,-0.9,0.846,-0.15,0.209,-0.499,-0.243,2.43,1.36,-1.35,-0.847,-0.127,0.00634,-0.91,0.512,-1.49,1.54
CCTAGCAGGCCAGGTTCACTCAAGCATTTCGCTT,0.117,0.554,-0.238,0.666,-0.142,0.874,-0.212,-0.0179,-0.854,-0.512,0.866,-0.316,-1.77,-0.982,-0.179,0.776,0.391,0.488,-0.298,0.579
